Molecules are shown by their SMILES.

Our source for the composite z-score and z-score values is PubChem BioAssay.

The subject of assay [1] is Human papillomavirus type 1a protein E7 (residues 44-93). Description: HPV1a E7 fragment binders on microarrays, primary screen, biochemical, small-molecule microarray, residues 44-93, 635 nm fluorescence (AID 1108).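 Also: E7 fragment applied at 1 µg/mL in TBST for 1 h at 4 C; score combines spot fluorescence with its signal to noise ratio.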 As to conditions: small-molecule microarray binding, fluorescence 635 nm; higher = more signal.
Assay [2] is described as follows: modulators of HCV replicon luciferase signal, primary screen, HCV replication inhibitor project, Huh7 cells, luciferase reporter (AID 1109).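 Also: huh7 hepatoma cells harbouring a luciferase neomycin HCV replicon reporter; luciferase luminescence as measure of HCV replicon replication; test concentration not given here.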 As to conditions: 48 h, higher = more signal. (In general: A replicon is a self-replicating genome or part of one, used to study replication in cells.)
The target of assay [3] is Left-right determination factor 2 (Homo sapiens) (UniProt O00292). Description: LEFTY2 binders on small-molecule microarrays, primary screen, biochemical, small-molecule microarray, 635 nm fluorescence scan (AID 1110). Particulars: LEFTY2 binding, higher = more signal.
Assay [4] has as its target Calmodulin-1 (Homo sapiens) (UniProt P0DP23). Description: CALM1 binders on microarrays, EGTA buffer, profiling panel, biochemical, small-molecule microarray, Cy5-labelled CALM1 (AID 1111).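 Also: labelled calmodulin applied in Tris saline Tween buffer holding calcium plus EGTA and DTT.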 As to conditions: Cy5-CALM1 binding fluorescence, higher = more signal.
Assay [5] has the same target. Description: calcium-bound CALM1 binders on microarrays, profiling panel, artefact control for SMM control-protein annotation, biochemical, small-molecule microarray, Cy5-labelled CALM1, plus calcium (AID 1112).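 Also: score merges spot fluorescence with signal to noise from triplicate slides.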 Particulars: Cy5-CALM1 binding fluorescence, higher = more signal.
Assay [6] can be described thus: small-molecule microarray binders of probe aWnt5a, primary screen, biochemical, biotinylated probe, 635/667 nm fluorescence (AID 1113).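 Also: score merges 667 nm fluorescence intensity with signal-to-noise per printed feature.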 Particulars: higher = more signal.
Assay [7] can be described thus: small-molecule microarray binders of probe aShh, primary screen, biochemical, biotinylated probe, 635/667 nm fluorescence (AID 1114).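 Also: probe is biotin-labelled aShh protein from a stem cell growth factor screen; measures binding of labelled protein to compounds printed on the slide; score merges feature fluorescence at 667 nm with signal-to-noise.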 As to conditions: higher = more signal.
The nature of assay [8]: small-molecule microarray binders of probe aNog, primary screen, biochemical, biotinylated probe, 635/667 nm fluorescence (AID 1115).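 Also: probe is biotinylated aNog protein used at 0.15 µg/mL for 1 h at 4 C; z-score combines 667 nm fluorescence of each spot with its signal to noise.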 Particulars: higher = more signal.
Assay [9] has as its target Torsin-1A-interacting protein 1 (Homo sapiens) (UniProt Q5JTV8). Nature of the assay: LAP1 binders from COS7 cell lysate, primary screen, small-molecule microarray, 635/667 nm fluorescence (AID 1116). Particulars: COS7-hLAP1 lysate binding, 635 nm fluorescence, higher = more signal.
The target of assay [10] is Alpha-bungarotoxin (Bungarus multicinctus) (UniProt P60615). Nature of the assay: alpha-bungarotoxin binders on microarray, profiling panel, artefact control for SMM control protein annotation, biochemical, small-molecule microarray, Alexa647 label, 635/667 nm fluorescence (AID 1117). Particulars: alpha-BTX-A647 binding fluorescence, higher = more signal.
Alpha-bungarotoxin (Bungarus multicinctus), sequence (P60615 whole entry, looked up): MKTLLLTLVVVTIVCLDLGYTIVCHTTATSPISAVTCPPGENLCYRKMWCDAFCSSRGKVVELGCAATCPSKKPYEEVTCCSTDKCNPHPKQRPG

Left-right determination factor 2 (Homo sapiens), sequence (O00292 whole entry, looked up): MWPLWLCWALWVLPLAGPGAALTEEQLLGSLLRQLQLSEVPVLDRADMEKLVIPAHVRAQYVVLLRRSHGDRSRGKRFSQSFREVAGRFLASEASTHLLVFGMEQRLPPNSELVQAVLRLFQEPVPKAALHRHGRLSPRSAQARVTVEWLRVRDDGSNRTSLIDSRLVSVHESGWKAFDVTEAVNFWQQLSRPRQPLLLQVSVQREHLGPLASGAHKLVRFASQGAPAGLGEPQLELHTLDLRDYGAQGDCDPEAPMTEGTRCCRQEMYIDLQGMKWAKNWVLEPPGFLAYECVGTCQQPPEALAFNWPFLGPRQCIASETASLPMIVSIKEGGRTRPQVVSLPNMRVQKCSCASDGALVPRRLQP
Torsin-1A-interacting protein 1 (Homo sapiens), sequence (Q5JTV8 whole entry, looked up): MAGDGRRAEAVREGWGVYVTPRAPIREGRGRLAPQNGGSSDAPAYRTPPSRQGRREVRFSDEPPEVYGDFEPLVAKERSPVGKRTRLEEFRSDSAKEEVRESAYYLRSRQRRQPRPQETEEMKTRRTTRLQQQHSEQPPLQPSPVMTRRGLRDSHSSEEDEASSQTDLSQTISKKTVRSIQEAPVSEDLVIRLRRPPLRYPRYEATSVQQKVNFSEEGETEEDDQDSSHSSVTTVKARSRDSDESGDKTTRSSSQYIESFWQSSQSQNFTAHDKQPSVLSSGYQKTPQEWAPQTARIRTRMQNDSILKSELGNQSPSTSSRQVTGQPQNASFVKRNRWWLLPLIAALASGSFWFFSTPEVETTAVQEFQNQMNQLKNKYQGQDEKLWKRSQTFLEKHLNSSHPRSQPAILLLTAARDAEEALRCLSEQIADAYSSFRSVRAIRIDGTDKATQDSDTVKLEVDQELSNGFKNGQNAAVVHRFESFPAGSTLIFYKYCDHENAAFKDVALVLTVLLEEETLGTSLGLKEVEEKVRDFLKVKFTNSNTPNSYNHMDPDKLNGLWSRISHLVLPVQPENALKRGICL

Consider `CCCCC(O)C1C=CC2C(=O)N(c3ccccc3)C(=O)C2N1Nc1ccc(C(C)C)cc1` (stereo not given), for which the composite z-score in assay [1] is 1.41; in assay [3] it was 0.154; in [4], 1.25; in [5] it was 0.304; in [6] it was 0.0974; in assay [7] it was 0.0875. Besides, the composite z-score was -0.503 in assay [8], -0.236 in assay [9] and 1.06 in assay [10]. For the same compound, the z-score in [2] stood at 0.318.
Regarding `CCCCC=C[C@@H](NC(=O)c1ccc(-c2ccccc2)cc1)c1ccccc1`, the composite z-score in [1] was found to be 1.31; in assay [3], 0.184; in [4], 0.107; in assay [5] it was 0.506; in assay [6], 0.123; in assay [7], 0.934. Further, the composite z-score in [8] worked out at 0.964; in assay [9], 1.11; in assay [10] it was 0.401. In addition, in assay [2], the z-score is -2.21.
As for `CC(C)N1C(=O)c2ccccc2[C@@H](C(=O)NC2CC2)[C@@H]1c1ccc(CO)cc1`, the composite z-score was -0.142 in assay [1]; 0.415 in assay [3]; 1.01 in assay [4]; 0.343 in assay [5]; -0.0236 in assay [6]; -0.282 in assay [7]. The composite z-score in assay [8] is -0.288; in [9], 0.997; in assay [10] it was 0.654. In assay [2], the z-score worked out at 0.0045.
As to `CCOC(=O)C[C@H]1[C@H](OC(=O)c2cc3ccccc3oc2=O)[C@@H](NC(=O)c2ccc(-c3ccccc3)cc2)c2cc(OCCCO)ccc2N1C(=O)c1ccc2ccccc2n1`, the composite z-score in assay [1] is 1.38; in assay [3] it was 0.48; in assay [4] it was 0.0371; in assay [5] it was -0.455; in assay [6], -0.104; in assay [7], -0.195. Moreover, the composite z-score in assay [8] is -0.253; in assay [9], 0.624; in assay [10], 0.422. The z-score in assay [2] is -0.989.
Consider `COCCCNC(=O)[C@]1(CCS(=O)(=O)c2ccccc2)N=C(c2ccc(OCCCO)cc2)O[C@@H]1c1ccccc1CN=[N+]=[N-]`, for which the composite z-score was 0.826 in [1]; 0.329 in assay [3]; 2.49 in assay [4]; 1.12 in [5]; 0.392 in assay [6]; 0.536 in assay [7]. Moreover, the values for the composite z-score in assay [8], in [9] and in assay [10] were 1.54, 2.7 and 2.16, respectively. In assay [2], the z-score is -1.47.
Regarding `COC(=O)[C@@]1(Cc2ccccc2)[C@@H]2C(=CC(=O)[C@H]2CC(=O)C(=O)N(C)C)CN1C(=O)c1ccccc1`, the composite z-score in assay [1] was determined as 0.883; in assay [3] it was 0.25; in [4] it was 1.31; in [5] it was 0.477; in [6], 0.188; in assay [7], 0.21. Further, the composite z-score was 1.46 in assay [8], 0.275 in assay [9] and 0.409 in [10]. For the same compound, in [2], the z-score is -2.36.
For the compound `CCOC(=O)C1CCCCN1` (stereo not given), the composite z-score is 0.728 in [1]; 0.4 in [3]; -0.178 in assay [4]; -0.483 in [5]; 0.312 in [6]; 0.444 in [7]. The composite z-score stood at 0.144 in assay [8], 0.488 in [9] and 0.54 in [10]. Further, the z-score in [2] came to 0.417.
As to `CC(C)[Si](C#CCCCC#N)(O[C@H](c1ccccc1)c1cn([C@H](CO)Cc2ccccc2)nn1)C(C)C`, the composite z-score in assay [1] is 0.385; in assay [3], 0.36; in [4] it was 1.11; in assay [5], 0.295; in assay [6], -0.0459; in assay [7], -0.0793. Also, the composite z-score in [8] came to 0.0392; in assay [9], 0.222; in [10], 0.559. In addition, the z-score in assay [2] is -1.33.
As to `O=C1N(Cc2ccccc2)Cc2ccccc2[C@@H]2OC(c3ccc(OCCCO)cc3)=N[C@]12CCS(=O)(=O)c1ccccc1`, the composite z-score was 1.4 in assay [1]; 0.347 in [3]; 0.729 in [4]; 0.264 in [5]; -0.0758 in assay [6]; 0.265 in [7]. Also, the composite z-score in assay [8] was -0.319; in assay [9] it was -0.0362; in assay [10] it was 1.37. For the same compound, the z-score in [2] is -1.84.
`C=C(COC)/C(=C/C[C@H](OC(C)=O)c1ccc(OCCO)cc1)c1cc(C(=O)OC)ccc1OC`: the composite z-score in assay [1] is 0.697; in assay [3], 0.695; in [4] it was -0.24; in [5] it was -0.845; in [6] it was -0.0792; in assay [7] it was -0.169. Further, the composite z-score in assay [8] turned out to be 0.449; in assay [9], 2.13; in [10] it was 0.0079. For the same compound, in [2], the z-score was -1.13.
As for `[N-]=[N+]=NCc1ccccc1[C@H]1OC(c2ccc(OCCCO)cc2)=N[C@@]1(CCS(=O)(=O)c1ccccc1)C(=O)NCC(O)CO` (stereo not given in full), the composite z-score in assay [1] was 1.46; in [3] it was -0.342; in assay [4] it was 1.42; in assay [5], 0.66; in [6] it was 0.143; in assay [7], 0.522. The composite z-score in [8] is 1.59; in assay [9], 1.96; in assay [10] it was 1.66. Also, the z-score in assay [2] was -0.157.
With `COc1ccc([Si](C)(C)[C@@H]2[C@@H](CCn3cc([C@H](O)c4ccccc4)nn3)O[C@]3(C(=O)N(Cc4ccc(N5CCC5=O)cc4)c4ccccc43)[C@H]2C)cc1`, the composite z-score is -0.222 in assay [1]; -0.309 in [3]; -0.185 in [4]; -0.0351 in assay [5]; -0.217 in [6]; -0.191 in assay [7]. The composite z-score in [8] was 0.318; in [9], 0.0139; in assay [10], -0.0352. In addition, the z-score in assay [2] was -2.06.
Turning to `COc1cc2c(cc1O)C(C)N(Cc1ccc([N+](=O)[O-])o1)CC2` (stereo not given), the composite z-score is 1.28 in [1]; 0.0215 in assay [3]; 2.21 in assay [4]; 1.21 in [5]; 0.138 in [6]; -0.153 in assay [7]. In addition, the composite z-score in assay [8] was -0.335; in assay [9] it was 0.961; in [10], 1.95. In addition, the z-score in [2] is -0.616.
